Results from PubChem BioAssay (Tox21).
Results filed as inconclusive are left out. A number with no mark means an inactive call. Activity calls are given as the source filed them. Calls come from the whole dose curve.

biological target: Muscarinic acetylcholine receptor M1 (Homo sapiens) (UniProt P11229); test: Cholinergic receptor muscarinic 1 (CHRM1) small molecule antagonists, cell-based qHTS assay (AID 1963588); details: CHRM1-CHO antagonist mode, calcium flux fluorescence; series mostly up to 61.5 µM; activity, negative = inhibition: at the top concentration; note: nearly all actives have a fitted effect of over 40% in size
Sequence (P11229 whole entry, looked up): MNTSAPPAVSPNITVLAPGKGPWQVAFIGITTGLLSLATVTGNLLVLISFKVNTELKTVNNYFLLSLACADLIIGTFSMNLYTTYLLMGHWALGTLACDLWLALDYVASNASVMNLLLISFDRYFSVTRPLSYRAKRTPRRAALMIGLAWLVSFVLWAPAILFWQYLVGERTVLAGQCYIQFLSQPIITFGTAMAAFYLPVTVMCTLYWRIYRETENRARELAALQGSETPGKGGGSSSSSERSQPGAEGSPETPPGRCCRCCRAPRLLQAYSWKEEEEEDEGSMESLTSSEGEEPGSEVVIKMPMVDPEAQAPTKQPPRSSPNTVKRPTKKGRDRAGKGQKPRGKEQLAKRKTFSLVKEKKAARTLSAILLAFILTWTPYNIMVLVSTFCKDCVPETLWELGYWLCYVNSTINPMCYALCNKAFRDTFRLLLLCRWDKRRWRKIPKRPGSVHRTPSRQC
Source text: National Center for Advancing Translational Sciences [NCATS]
Division of Preclinical Innovation [DPI]
U.S. Environmental Protection Agency [EPA]
National Institutes of Environmental Health Sciences [NIEHS]
National Toxicology Program [NTP]
U.S. Food and Drug Administration [FDA]
The CHRM1 is a muscarinic receptor. This receptor plays a crucial role in learning and memory processes and has long been identified as a promising therapeutic target for the improvement of cognitive decline in Alzheimer's disease (AD). The CHRM1-CHO cell line stably expressing human muscarinic acetylcholine receptor M1 (CHRM1) can be used for screening agonists and antagonists of interactions between CHRM1 and its ligands. The CHRM1-CHO Calcium Flux Assay is a homogeneous fluorescence-based assay for detecting the intracellular calcium level using FDSS kinetic plate reader system.
Tox21 Assay Protocol Summary:
CHRM1-CHO cells were dispensed at 1000 cells/3uL/well in 1536-well black-clear bottom plates using a Multidrop Dispenser. After the assay plates were incubated at a 37 C/5% CO2 incubator for 18 h, 3 uL of Dye Loading Buffer was transferred to the assay plate by a Flying Reagent Dispenser. The assay plates were incubated at 37 C for 1h. For antagonist mode, 23 nL of compounds dissolved in DMSO, positive controls or DMSO only was transferred to the assay plate by a pin tool. After 5 min incubation at room temperature, 1.5 uL of acetylcholine at 50nM was added to each well. The fluorescence intensity in the plates was measured using FDSS 7000EX kinetic plate reader for 3 min at 1 sec intervals. Each test compound was measured at 15 concentrations in three independent runs.
% is set by controls: 0 for no effect and ±100 for the full control effect; potency is the fitted concentration of half-maximal effect.

| SMILES | activity, negative = inhibition | Potency |
| --- | --- | --- |
| Clc1cccnc1 | -15.4% |  |
| CC(=O)c1c(C)cc(C(C)(C)C)cc1C | -13.8% |  |
| Cc1cc(=O)oc2cc(O)cc(O)c12 | 2.25% |  |
| C=CC/C=C/C/C=C/C/C=C/C | -2.5% |  |
| CCC=CC#N | 5.82% |  |
| C=C(C)CCCC | 7.18% |  |
| O=c1[nH]ncc2ccccc12 | -4.99% |  |
| O=C(/C=C/c1ccccc1)OC/C=C/c1ccccc1 | 9.89% |  |
| CC1(C)CC(OC(=O)CCCCCCCCC(=O)OC2CC(C)(C)NC(C)(C)C2)CC(C)(C)N1 | 30.1% [at 12.6 µM] |  |
| C=CC(=O)OCCCl | 5.24% |  |
| O[C@@H](COc1cccc2ncccc12)CN1CCN(C2c3ccccc3[C@@H]3[C@H](c4ccccc42)C3(F)F)CC1 (stereo not given in full) |  | 3.65 µM (active) |
| Nc1cc(C(F)(F)F)ccc1S | -7.43% [at 28.3 µM] |  |
| O=C(O)c1ccccc1Cl | 7.64% |  |
| O=C1c2ccccc2C(=O)c2cc(O)ccc21 | 11.1% |  |
| Cn1cnc2ncnc(N)c21 | 24.7% [at 28.3 µM] |  |
| CCCCC/C=C/CC(=O)OC | 3.62% |  |
| Nc1ccc(Oc2cccc(Oc3ccc(N)cc3)c2)cc1 | 30.5% |  |
| CCCCCCCC/C=C\CCCCCCCC(=O)OC | 6.88% |  |
| Cc1ccc(NC(N)=O)cc1 | 0.236% |  |
| CC(C)(C)c1cc(CCC(=O)OCCSCCOC(=O)CCc2cc(C(C)(C)C)c(O)c(C(C)(C)C)c2)cc(C(C)(C)C)c1O | -21.8% [at 28.3 µM] |  |

| SMILES | activity, negative = inhibition | Potency |
| --- | --- | --- |
| Cc1c[nH]c2ccccc12 | 0.178% [at 28.3 µM] |  |
| c1cc[nH]c1 | 0.267% |  |
| CC(COc1ccccc1)NC(C)C(O)c1ccc(O)cc1 (stereo not given) | -8.78% [at 28.3 µM] |  |
| NS(=O)(=O)c1ccc(Cl)c(S(N)(=O)=O)c1 | 1.42% [at 28.3 µM] |  |
| COCCO | -3.95% |  |
| Nc1ccc(S(=O)(=O)NCc2ccccc2)cc1 | -7.29% [at 28.3 µM] |  |
| CCOC(=O)CC(C)O (stereo not given) | -16.7% |  |
| CN(C)CCN(Cc1ccsc1)c1ccccn1 | 19.4% [at 28.3 µM] |  |
| COc1cc2c(cc1OC)C(=O)CC2 | -1.85% [at 28.3 µM] |  |
| CN(C)CCc1c[nH]c2ccc(CS(=O)(=O)N3CCCC3)cc12 | -1.61% [at 28.3 µM] |  |
| O=C(O)C[C@H](O)C[C@H](O)/C=C/c1c(C2CC2)nc2ccccc2c1-c1ccc(F)cc1 | 7.39% [at 12.6 µM] |  |
| C=Cc1ccccc1 | 5.64% |  |
| CC(=O)c1cccnc1 | 4.94% |  |
| CCCCCOc1ccc(C2SC(=O)NC2=O)cc1OCC (stereo not given) | 24.8% [at 28.3 µM] |  |
| C=Cc1ccccc1C=C | -5.48% [at 160 µM] |  |
| OCC(CO)(CO)COCC(CO)(CO)CO | 9.01% |  |
| CCCCCCCCCCCCOC(=O)c1ccc(O)cc1 | -7.54% |  |
| CC(=O)C1C(=O)C=C(C)OC1=O (stereo not given) | 3.8% |  |
| Cc1cc(-c2ccccc2)nnc1NCCN1CCOCC1 | 2.56% [at 28.3 µM] |  |
| COC(=O)c1ccc(I)cc1S(=O)(=O)NC(=O)Nc1nc(C)nc(OC)n1 | 2.96% |  |
